SMILES strings stand for the structures. This is part of a sample that, as a whole, favours compounds with a hit. Of some 83,000 tested, about 20% had one in any assay.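 Cells were grown in 96-well plates and exposed to the test compound at a single concentration for 48 hours; results are reported as percent growth, with values below 10 considered active.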 Unmarked numbers belong to inactive results. Activity calls are given as the source filed them.

Drawing on PubChem BioAssay (NCI), this text covers growth for twelve compounds.

Some test systems named below: HCT-15 colon; HT29 colon; SNB-75 CNS; SNB-19 CNS; U251 CNS; PC-3 prostate; SK-MEL-5 melanoma; LOX IMVI melanoma; SK-MEL-28 melanoma; UACC-62 melanoma.
Common to all, as to experiment: NCI-60 one-dose screen, 48 h (100 = growth as untreated, 0 = no growth, -100 = all killed)
Conditions in all cases: 10 µM unless noted

Regarding `CC[C@H](C)[C@H](NC(=O)C12C3C4C1C1C2C3C41NC(C)=O)C(=O)N(C)[C@H](C[C@@H](OC(C)=O)c1nc(C(=O)N[C@@H](Cc2ccccc2)C[C@H](C)C(=O)OC)cs1)C(C)C` (stereo not given in full), the growth in the test with HCT-15 colon is 24.8%; with HT29 colon it was 4.53% (active); in the test with SNB-75 CNS it was 38.6%; with SNB-19 CNS, 56.1%; in the test on U251 CNS it was 9.8% (active); with PC-3 prostate, 11.3%. In addition, the growth is -13.4% (active) in the test with SK-MEL-5 melanoma, 14.9% in the test with LOX IMVI melanoma and 59.6% in the test on SK-MEL-28 melanoma.

For `Cn1cc(-c2csc(-c3cn(CCN4CCOCC4)c4ccc(F)cc34)n2)c2cccnc21`, the growth was 19.6% in the test with HCT-15 colon; 40.1% in the test on HT29 colon; 51.1% in the test on SNB-75 CNS; 49.2% with SNB-19 CNS; 36.9% with U251 CNS; 1.07% (active) in the test with PC-3 prostate. Besides, the figures for the growth with SK-MEL-5 melanoma, in the test with LOX IMVI melanoma and in the test with SK-MEL-28 melanoma were -28.8% (active), 27.9% and 40.5%, respectively.

Consider `COC(=O)[C@@H](NC(=O)c1cn(CCC2CCCCC2)c2ccccc12)C(C)(C)C`, for which the growth in the test with HCT-15 colon was 59.9%; in the test with HT29 colon, 69%; in the test on SNB-75 CNS, 71.2%; with SNB-19 CNS, 97.5%; in the test on U251 CNS, 72.6%; in the test with PC-3 prostate it was 49.7%. Further, the values for the growth with UACC-62 melanoma, in the test on LOX IMVI melanoma and in the test on SK-MEL-28 melanoma were 38.1%, 54.2% and 85.8%, respectively.

In the case of `CC1(C)N=C(N)N=C(N)N1c1ccc(CCC(=O)Nc2ccc(S(=O)(=O)F)cc2)c(Cl)c1`, the growth with HCT-15 colon was 48%; in the test with HT29 colon, 15.5%; in the test on SNB-75 CNS, 59.4%; in the test on SNB-19 CNS, 42%; in the test with U251 CNS, 35%; with SK-MEL-5 melanoma it was 22.2%. The growth in the test on UACC-62 melanoma was 16.9%; in the test on LOX IMVI melanoma, 15.3%; with SK-MEL-28 melanoma it was 50.4%.

With `O=C(CC1(O)C(=O)N(Cc2ccccc2)c2ccc(F)cc21)c1ccc(C(=O)NCC2CCC3(CC2)OOC2(CCCCC2)OO3)cc1` (stereo not given), the growth in the test on HCT-15 colon was -14.3% (active); in the test with HT29 colon it was -70.2% (active); in the test on SNB-75 CNS, -62.1% (active); with SNB-19 CNS it was 16.8%; in the test with U251 CNS it was -80.1% (active); in the test with PC-3 prostate, -58.8% (active). Further, the growth was -12.5% (active) in the test on UACC-62 melanoma, -84.5% (active) in the test on LOX IMVI melanoma and 51.5% in the test on SK-MEL-28 melanoma.

On to `O=[N+]([O-])c1ccc(OP(=O)(CCl)N(CCCl)CCCl)cc1` (stereo not given), for which the growth is 90.3% with HCT-15 colon; 86.8% with HT29 colon; 77.7% in the test on SNB-75 CNS; 111% with SNB-19 CNS; 96.1% with U251 CNS; 107% in the test on SK-MEL-5 melanoma. The growth with UACC-62 melanoma was 104%; with LOX IMVI melanoma, 98.4%; with SK-MEL-28 melanoma, 106%.

Turning to `N#CC1C(C#N)C2CCC1C1C2N1c1ccccc1` (stereo not given), the growth is 97.9% with HCT-15 colon; 114% with HT29 colon; 87.1% with SNB-75 CNS; 104% in the test on SNB-19 CNS; 111% in the test on U251 CNS; 104% in the test with SK-MEL-5 melanoma. In addition, the growth with UACC-62 melanoma is 105%; with LOX IMVI melanoma it was 103%; with SK-MEL-28 melanoma it was 106%.

Take `CCC1CC(O)c2c(O)c3c(c(O)c2C1O)C(=O)c1cccc(O)c1C3=O` (stereo not given) (tested in a mixture with another compound): the growth in the test with HCT-15 colon is -20.2% (active); with HT29 colon, -24.6% (active); in the test on SNB-75 CNS, -93.5% (active); in the test on SNB-19 CNS, -16.4% (active); with U251 CNS, -12.2% (active); in the test with PC-3 prostate, -33.4% (active). For the same compound, the growth was -71.7% (active) with UACC-62 melanoma and -28.1% (active) with LOX IMVI melanoma.

On to `CC[C@]12C=CCN3CC[C@@]4(c5ccc(OC)cc5N(C)[C@H]4[C@@](O)(C(=O)OC)[C@@H]1OC(=O)CCCC[P+](c1ccccc1)(c1ccccc1)c1ccccc1)[C@@H]32`, for which the growth was 99.3% with HCT-15 colon; 2.65% (active) with HT29 colon; -12.8% (active) in the test on SNB-75 CNS; 12.7% in the test with SNB-19 CNS; 10.9% with U251 CNS; -72.9% (active) with SK-MEL-5 melanoma. In addition, the growth in the test on UACC-62 melanoma is -6.54% (active); in the test with LOX IMVI melanoma, 18.5%; in the test on SK-MEL-28 melanoma, 12.5%.

In the case of `Cc1cc(NC(=O)NCc2ccc(N3C(N)=NC(N)=NC3(C)C)cc2)ccc1S(=O)(=O)F`, the growth in the test on HCT-15 colon was 62.2%; in the test on HT29 colon, 11.3%; in the test with SNB-75 CNS, 56%; in the test with SNB-19 CNS, 34.3%; in the test on U251 CNS, 32.7%; in the test with SK-MEL-5 melanoma it was 21%. Moreover, the growth in the test on UACC-62 melanoma is 11.6%; in the test on LOX IMVI melanoma it was 16.7%; in the test on SK-MEL-28 melanoma, 57.4%.

As to `CC[C@H](C)[C@@H]1OC(=O)C(C)(C)[C@H](O)[C@H](Cc2ccccc2)OC(=O)[C@H](C(C)C)OC(=O)[C@@H](NC(=O)c2cccc(NC=O)c2O)[C@@H](C)OC1=O`, the growth was 36.2% in the test on HCT-15 colon; 48.4% with HT29 colon; 63.9% in the test on SNB-75 CNS; 49.5% with SNB-19 CNS; 41.2% in the test on U251 CNS; 43.9% with PC-3 prostate. Moreover, the growth in the test with LOX IMVI melanoma was 38.1%.

Regarding `O=C(CC1(O)C(=O)Nc2ccccc21)c1ccc(C(=O)NCC2CCC3(CC2)OOC2(CCCCC2)OO3)cc1` (stereo not given), the growth with HCT-15 colon was 79.9%; with HT29 colon it was 82.1%; with SNB-75 CNS, 82.1%; in the test on SNB-19 CNS, 86.4%; in the test with U251 CNS, 63.6%; in the test with PC-3 prostate, 50.8%. The values for the growth in the test on UACC-62 melanoma, with LOX IMVI melanoma and with SK-MEL-28 melanoma were 63.4%, 57.3% and 86.4%, respectively.
